Measured values from publication PMC12723454.
The list is a sample of the results. The true hit rate is not given.

B1: HHH_b1_08438_000000177_dldesign_0_cycle1_af2pred_0001 (protein)
chain: GGSGGSAEEEVEKLIEEAKNNPDKEKAEELLSRALKLADAAGNVDLRSKTMNALFDVLGGSGGSG
B2: HHH_b1_01197_000000280_dldesign_0_cycle1_af2pred_0001 (protein)
chain: GGSGGSGKSSEIDKLLNEVLKLGKEEEYLKIMSLKMDYLETGDEEIFKEAKELAKKVIGGSGGSG
B3: HHH_b2_07220_000000120_dldesign_0_cycle1_af2pred_0001 (protein)
chain: SGGSEESKKLVEETIKKAKKLVEEGNPLEAKILLRKTLLDLSELGDDEGFSKLSKFLDEIEGGSG
B4: HHH_b1_00135_000000286_dldesign_0_cycle1_af2pred_0001 (protein)
chain: SGGSLAVETAKEYLEMVKSYAEEGDKEEAQFFADIIKLLAESENNPELKKIYEEAKKIVEEGGSG
B5: HHH_b1_08653_000000138_dldesign_0_cycle1_af2pred_0001 (protein)
chain: GSGGSGASLAAEDILRAMRQFARAGKPEAVRDLAKKGIKIMTEAGRPDEAKRIEEELARLGGSGG
B6: HHH_b1_02099_000000008_dldesign_0_cycle1_af2pred_0001 (protein)
chain: SGGSMEELDECARLLNELAHAIEEGNKEKFEELYKKARELIEKLGDEALLKALDELEEAFYGGSG
B7: ac710d00df0a15e663fb636f306744b3_0001_1_000000013_dldesign_0_cycle1_af2pred_0001 (protein)
chain: GIRERAREMAKKHGVSDEELQPVIDLVEKMRAEGKSIEEIARELGEKLAETGNKAYACVLEALAE

Each binder was assayed against Flpp3 (assay: yeast display titration).
For B1, the apparent Kd was > 11.6 µM (inactive).
B2 was tested, and the apparent Kd was > 5.39 µM (inactive).
For B3, the apparent Kd was > 4.46 µM (inactive).
For B4, the apparent Kd was > 7.9 µM (inactive).
For B5, the apparent Kd was > 134 µM (inactive).
For B6, the apparent Kd was > 0.105 µM (inactive).
In the case of B7, the apparent Kd is reported as > 0.105 µM (inactive).
